Among the data in PubChem BioAssay AID504692 (The Scripps Research Institute Molecular Screening Center, 2011) are activation values, retold here.

Among all 340,000 compounds or so, about 2,000 (0.59%) were called active. No stated cut-off is given here; in the data, active means activation mostly above about 9.5% (no sharp cut-off); inactive means mostly below about 7.6%. The entries come from a sample that favours actives as a whole.

The target in this assay is 5-hydroxytryptamine receptor 5A (Homo sapiens) (UniProt P47898). Kind of assay: HTR5A agonists in luminescence cell assay, primary screen, counter-screen for OPRM1-OPRD1 heterodimer agonist project, full-deck HTS (AID 504692).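 Further: 0% = cells with vehicle only and 100% = reference agonist.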 The conditions noted are these: cell-based, at 9.3 µM, stronger effect = higher value. A general note: A counterscreen serves to expose hits that act by an unwanted route or on another target.
5-hydroxytryptamine receptor 5A (Homo sapiens), sequence (P47898 whole entry, looked up): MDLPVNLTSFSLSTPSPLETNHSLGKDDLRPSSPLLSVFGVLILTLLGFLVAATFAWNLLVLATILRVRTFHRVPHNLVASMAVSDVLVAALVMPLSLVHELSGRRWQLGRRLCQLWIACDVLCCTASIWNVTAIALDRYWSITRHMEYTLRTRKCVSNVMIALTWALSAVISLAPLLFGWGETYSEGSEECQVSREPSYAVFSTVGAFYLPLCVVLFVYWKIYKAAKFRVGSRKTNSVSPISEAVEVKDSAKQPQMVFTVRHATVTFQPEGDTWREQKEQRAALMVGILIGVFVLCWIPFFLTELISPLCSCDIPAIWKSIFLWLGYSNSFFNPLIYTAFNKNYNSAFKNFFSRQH
As to `Cc1ccc(C)c(NC(=O)CCC(=O)N/N=C2/CC(=O)CC(C)(C)C2)c1`, the activation is 0.95% (inactive).
As to `CCc1ccc(C2N3CC4([N+](=O)[O-])CN2CC([N+](=O)[O-])(C3)C4(C)C)cc1` (centres undefined), the activation is 2.6% (inactive).
With `O=C(NC(Cc1c[nH]c2ccccc12)C(=O)O)/C(=C/c1ccco1)NC(=O)c1ccccc1` (centres undefined), the activation is 0.55% (inactive).
For `CCn1c(C(C)C)n[nH]c1=S`, the activation was 1.98% (inactive).
On to `O=C(CCNS(=O)(=O)c1ccccc1C(F)(F)F)NCc1ccc2c(c1)OCO2`, for which the activation was -3.01% (inactive).
Take `Cc1ccc(Cc2cnc(N)s2)o1`: the activation was -3.06% (inactive).
As for `COc1cccc(-n2c(SCC(=O)NC3CCCCC3)nc3n[nH]c(C)c3c2=N)c1`, the activation is 0.63% (inactive).
With `Cc1cc(C(=O)OC(C)C(=O)Nc2cccc(S(=O)(=O)N3CCOCC3)c2)c(C)o1` (centres undefined), the activation is 1.13% (inactive).
Turning to `Cc1ccc(CN2C(=O)N/C(=C/c3cc(C)n(-c4ccccn4)c3C)C2=O)cc1`, the activation was 1.53% (inactive).
For `COc1ccc(N(CC(=O)NC2CCCC2)C(=O)CS(=O)CC(=O)Nc2ccc3c(c2)OCO3)cc1` (centres undefined), the activation is 1.5% (inactive).
As to `CCOc1ccc(CCNC(=O)C(CC)n2nc(C)n3c(cc4sccc43)c2=O)cc1OCC` (centres undefined), the activation is 8.13% (inactive).
In the case of `O=C(CSc1nncn1-c1cccnc1)N1CCOCC1`, the activation is 1.54% (inactive).
As to `Cc1cccc(N2CCN(C(=O)CCS(=O)(=O)c3ccc4c(c3)NC(=O)C(C)S4)CC2)c1C` (centres undefined), the activation was 2.41% (inactive).
In the case of `CCc1ccccc1N1C(=O)C2C3CC(=O)C(c4ccccc43)C2C1=O` (centres undefined), the activation was 10.2% (active).
For `Cc1cccc(C)c1OC(=O)CSc1nnc(-c2ccccc2)o1`, the activation is 11% (active).
With `CCOC(=O)C1=C(O)/C(=C/c2ccc(OCC(=O)Nc3ccc(C)cc3)cc2)N=C1C`, the activation was 23.3% (active).
Consider `Cc1ccccc1CN1CCN(CC(=O)NCc2ccccn2)C1=O`, for which the activation was 16.8% (active).
`NS(=O)(=O)c1ccc(CNC(=S)NC(=O)c2ccco2)cc1`: the activation was -0.69% (inactive).
Then `C/C(=N\NC(=O)CNc1cccc2ccccc12)c1ccc(Br)s1`, with 46.5% (active); and `NNC(=O)c1ccc(COCC(F)(F)C(F)F)cc1`, with 8.26% (inactive).
The figure for `CCOC(=O)c1c(C)[nH]c(C(=O)OCC(=O)N2CCCC2=O)c1C` is -3.02% (inactive); for `COC(=O)c1c(CCl)noc1C(=O)NC(C)C` it is 2.61% (inactive).
In the case of `COc1cccc(C(=O)NNS(=O)(=O)c2ccc(F)cc2)c1`, the activation was -2.33% (inactive).
Regarding `CCOC(=O)c1ccccc1NS(=O)(=O)c1c(C)nc2sccn2c1=O`, the activation was -1.95% (inactive).
Turning to `CCOc1ncccc1C(=O)Nc1ccc2c(c1)OCCO2`, the activation is 0.83% (inactive).
In the case of `COc1ccc(CCNS(=O)(=O)c2cccc([N+](=O)[O-])c2)cc1`, the activation is 9% (inactive).
For the compound `CNC(=S)N/N=C/c1ccc(OCc2ccccc2)c(Br)c1`, the activation was 14.9% (active).
The figure for `C=C(C)CSc1nnc(-c2ccc(C)cc2)n1N` is -0.48% (inactive); for `CCCCCN(C(=O)NC(=O)Nc1ccccc1OC)S(C)(=O)=O` it is -1.57% (inactive).
With `Cc1ccc(SCCC(=O)Nc2cc(C)on2)cc1`, the activation was -4.61% (inactive).
For `O=c1/c(=C/c2ccc(CNS(=O)(=O)c3ccccc3)o2)sc2n1CCN=2`, the activation is -6.78% (inactive).
As for `Cn1c(CN2CCOCC2)nc2cc(NC(=O)c3ccc(Cl)cc3)ccc21`, the activation was 9.89% (inactive).
As to `CC(=O)c1c(C)[nH]c(C(=O)OCC(=O)Nc2c(C)cccc2C)c1C`, the activation is 17.5% (active).
Take `CN(c1ccccc1)S(=O)(=O)c1ccc(C(=O)N2CCN(c3ccccc3Cl)CC2)cc1`: the activation is 0.22% (inactive).
In the case of `CN(Cc1ccco1)S(=O)(=O)c1nnc(NC(=O)c2ccccc2)s1`, the activation is 2.57% (inactive).
For `CCOc1ccc(NC(=O)c2nc(SCC)ncc2Cl)cc1`, the activation is 11.8% (active).
Turning to `COc1c(O)cc2oc(-c3ccc(O)c(O)c3)cc(=O)c2c1O`, the activation is -1.01% (inactive).
As for `CCOC(=O)CSc1nc2ccc(C)cc2n2cnnc12`, the activation is -0.67% (inactive).
As to `CN(C)CCCO/N=C(\c1ccccc1)c1ccncc1`, the activation is 7.85% (inactive).
On to `CCc1nnc(NC(=O)CSCc2cc(=O)n3cc(C)sc3n2)s1`, for which the activation was -1% (inactive).
The figure for `CCc1nn(CCCC(=O)Nc2ccc(C)cc2C)c(=O)c2cc3occc3n12` is 0.19% (inactive); for `CCC(C)NC(=O)CCCc1ccccc1` (centres undefined) it is 14.8% (active).
On to `CC1(C)Cc2cccc(OCC(=O)NCc3ccccc3)c2O1`, for which the activation is 0.71% (inactive).
Take `Cc1cc(C)c(C)c(S(=O)(=O)Nc2ccc(O)cc2)c1C`: the activation was 3.2% (inactive).
In the case of `CCCOc1ccc(C(=O)CCC(=O)OC(C)C(=O)Nc2ccc(NC(C)=O)cc2)cc1` (centres undefined), the activation was 2.99% (inactive).
Take `Cc1ccc(Cn2c(SCC(=O)N/N=C/c3ccccc3OCC(=O)O)nc3ccccc32)cc1`: the activation was 13.2% (active).
Consider `OC(CN=c1sc2ccccc2n1CC(O)COc1ccccc1)COc1ccccc1` (centres undefined), for which the activation is 7.91% (inactive).
Consider `O=C(Cc1ccc(Br)cc1)N1CCN(c2ccccn2)CC1`, for which the activation was 0.82% (inactive).
`CCOC(=O)c1c(-c2ccc(-c3ccccc3)cc2)csc1NC(=O)CCC(=O)O`: the activation was 9.5% (active).
Regarding `O=C(NCc1ccccc1)c1ccc(S(=O)(=O)Nc2cccc(C(F)(F)F)c2)cc1`, the activation is 2.56% (inactive).
As for `CCOC(=O)C(C)n1cnc2c(nnn2-c2ccc(F)cc2)c1=O` (centres undefined), the activation is 0.23% (inactive).
Regarding `Cc1c(C2=CCN(S(=O)(=O)c3ccc(Cl)cc3)CC2)c2ccccc2n1C`, the activation is 1.24% (inactive).
Take `O=C(NCCS(=O)(=O)NCc1ccc(F)cc1)c1ccccc1`: the activation was -3.96% (inactive).
As to `CCOC(=O)COn1c(=O)c(-c2ccc(OCC)cc2)[n+]([O-])c2ccccc21`, the activation was -0.87% (inactive).
Take `CN1c2ccc(C=O)c3c(C=O)ccc(c23)N(C)C1(C)C`: the activation was 20.2% (active).
Then `CN(Cc1ccccc1)C(=O)c1cccc(C(=O)N(C)Cc2ccccc2)c1`, with -0.63% (inactive); and `O=C(COc1ccc(Cl)cc1[N+](=O)[O-])N1CCCCC1`, with -1.55% (inactive); and `Cc1cc(S(=O)(=O)NC2CCCCC2)ccc1OCC(=O)NCc1cccnc1`, with 7.03% (inactive).
Then `CS(=O)(=O)c1ccc2c(c1)SC1=NC(=O)/C(=C/c3ccco3)C(=N)N12`, with 3.34% (inactive); and `CSc1nc2sc3c(c2c(=O)[nH]1)CCc1ccccc1-3`, with 12.1% (active).
The figure for `CCOc1ccc(C(=O)Nc2ccc(S(=O)(=O)Nc3cc(C)on3)cc2)cc1` is 5.44% (inactive); for `COc1ccc(CNC(=O)CN(Cc2ccccc2Cl)C(=O)c2csnn2)cc1` it is 0.86% (inactive).
Turning to `CC(=O)Nc1ccc(S(=O)(=O)N2CCn3cccc3C2C)cc1` (centres undefined), the activation was -2.82% (inactive).
As for `Cc1ccc(/C=C2\CCn3c2nc2cc(C(=O)O)ccc2c3=O)c(C)c1`, the activation was 14.2% (active).
As for `CC1CC(C)CN(CC(=O)N2c3ccccc3CCc3ccccc32)C1` (centres undefined), the activation is -4.89% (inactive).
`COc1ccc(NC(=O)CSc2nnc(-c3ccccc3F)n2C2CC2)cc1S(N)(=O)=O`: the activation is -5.29% (inactive).
Take `Cc1cccc(/C=N/NC(=O)CNc2cccc3ccccc23)n1`: the activation is 2.33% (inactive).
On to `CCCCCCCCn1c2c(c(=N)c3c1CCC3)CCCC2`, for which the activation was 12.5% (active).
In the case of `Cc1ccc2sc(N(CCN(C)C)C(=O)/C=C/c3cccs3)nc2c1C`, the activation is 6.97% (inactive).
`CCN(C(=O)CSc1nnc(-c2ccncc2)o1)c1ccccc1`: the activation is -1.64% (inactive).
For the compound `O=C(COC(=O)c1n[nH]c2ccccc12)Nc1ccccc1Br`, the activation is -1.79% (inactive).
Consider `CCc1ccc(NC(=O)CN2C(=O)COc3ccc(S(=O)(=O)N4CCCC4)cc32)cc1`, for which the activation is 0.59% (inactive).
Take `COc1cc2c(cc1OC)C1C(=O)c3cc(OS(C)(=O)=O)c(OC)cc3C1N(C)C2=O` (centres undefined): the activation was -2.76% (inactive).
Turning to `O=C(COc1ccccc1Cl)Nn1cnnc1`, the activation is 0.57% (inactive).
Then `COC(=O)c1cc(C(=O)OCC(=O)Nc2cc(C)on2)cc([N+](=O)[O-])c1`, with 14.7% (active); and `Cc1ccc(CNC(=O)C2CCCN2C(=O)NCc2ccccc2)cc1` (centres undefined), with -0.36% (inactive).
Consider `O=C(Cn1nnc(-c2ccccc2)n1)N/N=C/c1ccc(-c2ccc(Cl)cc2)o1`, for which the activation was 1.41% (inactive).
Then `CCOC(=O)c1c(-c2cccc(C)c2)csc1NC(=O)c1c(-c2ccccc2)noc1C`, with -1.55% (inactive); and `CCCOc1cccc(C(=O)Nc2ccccc2C(=O)N2CCN(C)CC2)c1`, with -7.36% (inactive); and `OCC1(CO)CC2(C1)CC(CO)(CO)C2`, with -2.41% (inactive).
Then `CCOc1ccc(NC(=O)CSc2nncn2C)cc1`, with 2.03% (inactive); and `O=C(COc1ccc(-n2cnnn2)cc1)Nc1ccccc1Cl`, with 5.09% (inactive); and `COc1cc(-c2c(-c3ccc4c(c3)OCO4)noc2C)ccc1F`, with -0.29% (inactive).
As for `Cc1cccc(OCC(=O)Nc2ccccc2F)c1`, the activation was 0.76% (inactive).
As to `COc1ccc(-n2nc3c(N4CCC(C(=O)NCc5ccccc5)CC4)nnc(C)c3c2C)cc1`, the activation was -1.31% (inactive).
In the case of `CC(Cc1ccccc1)C(=O)N(C)Cc1ccccc1` (centres undefined), the activation was 12.5% (active).
On to `COC(=O)c1ccc(NCc2cc(O)ccc2O)cc1`, for which the activation is 6.1% (inactive).
The figure for `CN(CC(=O)NCc1ccc(Cl)cc1)S(=O)(=O)c1cccs1` is 1.02% (inactive); for `CSc1ccc(S(=O)(=O)NCc2ccc(Cl)cc2)cc1` it is 10.3% (active); for `CC(C=Cc1ccccc1)=NNS(=O)(=O)c1ccc([N+](=O)[O-])cc1` it is 2.51% (inactive).
Consider `O=C(OC12CC3CC(CC(C3)C1)C2)c1ccc(NCc2cc(O)ccc2O)cc1`, for which the activation is 21.4% (active).
`N#Cc1c(C(F)(F)F)cc(-c2ccc(Cl)cc2)nc1SCC(=O)O`: the activation was -1.06% (inactive).
As for `CCN(CC(=O)Nc1ccc(S(=O)(=O)N2CCCC2)cc1)CC(=O)Nc1cccc(OC)c1`, the activation was -2.62% (inactive).
The figure for `O=C(CC1Nc2ccccc2NC1=O)Nc1ccccc1` (centres undefined) is 17% (active).
